Experimental data as given in PubChem BioAssay (NCI).
About 83,000 compounds went through this panel and 20% of them were active in at least one assay; those are over-represented in the sample as a whole.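 Cells were grown in 96-well plates and exposed to the test compound at a single concentration for 48 hours; results are reported as percent growth, with values below 10 considered active.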 Values without a mark were called inactive. Active and inactive are the calls of the source.

Tests used:
Experiment in all cases: NCI-60 one-dose screen, 48 h (100 = growth as untreated, 0 = no growth, -100 = all killed)
Settings in all cases: 10 µM unless noted
NCI-H23 lung = test system: NCI-H23 lung
NCI-H226 lung = test system: NCI-H226 lung
NCI-H322M lung = test system: NCI-H322M lung
HOP-62 NSCLC = test system: HOP-62 NSCLC
NCI-H460 lung = test system: NCI-H460 lung
HOP-92 NSCLC = test system: HOP-92 NSCLC
NCI-H522 lung = test system: NCI-H522 lung
A549/ATCC NSCLC = test system: A549/ATCC NSCLC
786-0 renal = test system: 786-0 renal
COLO 205 colon = test system: COLO 205 colon
DU-145 prostate = test system: DU-145 prostate
K-562 leukemia = test system: K-562 leukemia
MALME-3M melanoma = test system: MALME-3M melanoma
MDA-MB-231 breast = test system: MDA-MB-231 breast
RXF 393 renal = test system: RXF 393 renal
SF-268 CNS = test system: SF-268 CNS
SF-295 CNS = test system: SF-295 CNS
SF-539 CNS = test system: SF-539 CNS
UACC-257 melanoma = test system: UACC-257 melanoma
M14 melanoma = test system: M14 melanoma

Structure (SMILES)	growth (NCI-H23 lung)	growth (NCI-H226 lung)	growth (NCI-H322M lung)	growth (HOP-62 NSCLC)	growth (NCI-H460 lung)	growth (HOP-92 NSCLC)	growth (NCI-H522 lung)	growth (A549/ATCC NSCLC)	growth (786-0 renal)	growth (COLO 205 colon)	growth (DU-145 prostate)	growth (K-562 leukemia)	growth (MALME-3M melanoma)	growth (MDA-MB-231 breast)	growth (RXF 393 renal)	growth (SF-268 CNS)	growth (SF-295 CNS)	growth (SF-539 CNS)	growth (UACC-257 melanoma)	growth (M14 melanoma)
CCCCCCC1(C)NCCO1 (stereo not given)	99.1%	103%	87.3%	105%	106%	102%	100%	99.4%	102%	102%	111%	104%	105%	104%	118%	93.6%	102%	110%	99%	104%
O=C1/C(=C/c2ccc(Cl)c(Cl)c2)CN(C(=O)C(Cl)Cl)C/C1=C\c1ccc(Cl)c(Cl)c1	-66.3% (active)	-31.2% (active)	-22.8% (active)	-21.8% (active)	-55.8% (active)	-53% (active)	-35.1% (active)	7.18% (active)	-90.7% (active)	-47.1% (active)	-76.1% (active)	0.245% (active)	-57.6% (active)	-34.2% (active)	-80% (active)	-64.7% (active)	-79.7% (active)	-93.2% (active)	-11.4% (active)	-66.9% (active)
O=C1Nc2ccccc2[C@]12CC(c1ccccc1)=NN2	64.3%	77.7%	59.6%	59.6%	21.5%	30.8%	39.4%	44.3%	50.7%	3.6% (active)	74.5%	21.8%	37.2%	53.4%	73.3%	47.5%	45.6%	28.4%	67.8%	25.8%
Cn1ccc2c3c(ccc21)CC3=O	97%	100%	116%	111%	108%	114%	98.4%	105%	107%	119%	120%	111%	121%	103%	115%	110%	112%	126%	114%	107%
CN([O-])c1nc(N(C)[O-])nc(N2CCOCC2)n1.CN([O-])c1nc(N(C)[OH2+])nc(N2CCOCC2)n1.[Fe+3]	100% [100 µM]	101% [100 µM]	104% [100 µM]	165% [100 µM]	36.1% [100 µM]	61.7% [100 µM]	52.9% [100 µM]	72.7% [100 µM]	114% [100 µM]	144% [100 µM]	63.1% [100 µM]	16.7% [100 µM]	118% [100 µM]	110% [100 µM]	75.5% [100 µM]	-14.2% [100 µM] (active)	10.3% [100 µM]	108% [100 µM]	96.2% [100 µM]	91.7% [100 µM]
CC(=O)Nc1nc2ccc(NS(=O)(=O)c3cccc4c(N(C)C)cccc34)cc2[nH]1	70.5%	68.7%	82.2%	69.3%	68%	72.2%	43.3%	68%	79.7%	65.9%	87.8%	20.6%	52.3%	63.5%	53.8%	65.6%	37.3%	57.9%	61.9%	35.9%
Cc1ccc(-c2nc3nc(-c4ccccc4)nc(N4CCNCC4)c3o2)cc1	-73.7% (active)	-68.6% (active)	-95.9% (active)	-92.9% (active)	-72.4% (active)	-73.5% (active)	-79.2% (active)	-84.5% (active)	-84.5% (active)	-92.4% (active)	-86.8% (active)	-71% (active)	-80.4% (active)	-79.3% (active)	-81.2% (active)	-67.2% (active)	-83.2% (active)	-93.4% (active)	-89.2% (active)	-84.7% (active)
N=C(N)c1ccc(-c2ccc(-c3ccc(F)cc3)o2)o1	44.8%	69.7%	42.4%	38.1%	-13.7% (active)	16.2%	37.4%	1.43% (active)	15.4%	-76.5% (active)	28.7%	-28.5% (active)	41.6%	8.5% (active)	39.6%	30%	31.4%	21.9%	57.7%	-54.1% (active)
CCN1CCN(c2cc(C(=O)Nc3nc(-c4cc(OC)c(OC)c(OC)c4)cs3)cc(C(F)(F)F)c2)CC1	79.4%	86.8%	78%	82.7%	57.3%	42.2%	67.6%	81.1%	49.1%	58.2%	74.9%	3.83% (active)	69.3%	47%	69.3%	65.1%	83.2%	75.6%	88.6%	42.1%
Cc1cccc(N2CCN(CC(O)COc3ccc(Cl)cc3)CC2)c1 (stereo not given)	109%	105%	104%	100%	112%	88.1%	94.1%	117%	98%	98%	115%	82.9%	146%	94.5%	107%	105%	82.3%	101%	108%	95.9%
O=C(/C=C/c1ccccc1)c1cccc(OCCCOc2cccc(C(=O)/C=C/c3ccccc3)c2)c1	95.5%	108%	105%	116%	101%	101%	90.3%	87.2%	92.9%	94.1%	100%	46.4%	107%	97.4%	94.9%	104%	94.2%	107%	96.4%	95%
COc1ccc(N2CCC(=O)NC2=S)cc1	96.2%	98.6%	112%	107%	104%	125%	88.9%	108%	104%	106%	115%	107%	110%	102%	109%	99.8%	100%	99.4%	108%	98.7%
CN(C)CCNc1nc2c3cc(Cl)ccc3nn2c2ccccc12	45.5%	61.1%	40.2%	43.9%	15.8%	36.8%	67%	31.5%	38.1%	26.3%	54.3%	46.5%	42%	46.8%	4.75% (active)	45.7%	26.9%	36.8%	52.5%	62.1%
Oc1c(Cl)cc(Cl)c2ccc(Cn3cc(-c4cc(F)cc(F)c4)nn3)nc12	92.3%	95.1%	111%	98.9%	104%	29%	-38.7% (active)	102%	95.6%	70.4%	58.5%	7.96% (active)	37.2%	97.9%	25.6%	97.2%	100%	65.8%	60.4%	61.5%
CCOC(=O)C#Cc1c(C(=O)OCC)nnn1[C@@H]1O[C@H](CO)[C@H]2OC3(CCCCC3)O[C@H]21	93.9%	80.7%	98%	110%	98.5%	54.5%	-25.2% (active)	95.2%	66.9%	-27.2% (active)	52.1%	5.02% (active)	55.1%	95.6%	9.92% (active)	94.6%	101%	81.1%	46.8%	59.4%
